The nature of assay [1]: qHTS assay to identify small molecule agonists of the peroxisome proliferator-activated receptor delta (PPARd) signaling pathway - cell viability counter screen (AID 743211). Further: nearly all actives have a fitted effect of over 55% in size. In outline: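 Tox21 library compounds, delivered in DMSO, were incubated 17 h with PPARd-bla HEK293H cells; cytotoxicity was taken from CellTiter-Glo luminescence read 30 min after reagent addition.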

Assay [2] has as its target Peroxisome proliferator-activated receptor delta (Homo sapiens) (UniProt Q03181). The assay can be described thus: qHTS assay to identify small molecule agonists of the peroxisome proliferator-activated receptor delta (PPARd) signaling pathway (AID 743212; calls by dose curve). In a few lines: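 HEK293H UAS-bla reporter cells, human PPARd system; compounds delivered in DMSO after 5 h plating, then at 37 C. Beta-lactamase FRET read, 2 h RT substrate step.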

Assay [3] is described as follows: qHTS assay to identify small molecule antagonists of the peroxisome proliferator-activated receptor delta (PPARd) signaling pathway - cell viability counter screen (AID 743213). Further: nearly all actives have a fitted effect of over 50% in size. Further: potency means the concentration at half of the fitted maximal effect. In outline: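 Same-well viability: cells pre-incubated 5 h, dosed with compound plus 300 nM L165041, kept 17 h at 37 C, FRET substrate 2 h RT, then CellTiter-Glo 30 min RT and luminescence.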

Assay [4] has as its target Peroxisome proliferator-activated receptor delta (Homo sapiens) (UniProt Q03181). Briefly: qHTS assay to identify small molecule antagonists of the peroxisome proliferator-activated receptor delta (PPARd) signaling pathway (AID 743215; active means well fitted inhibition curve with a large enough effect in the signal ratio in the repeat runs, not every such curve was filed as active; the % refers to the signal ratio;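 further: cells stimulated with agonist L165041 at 300 nM final during compound exposure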; further: potency means the concentration at half of the fitted maximal effect). In a few lines:
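With L165041 present at 300 nM final, compounds were incubated 17 h at 37 C on PPARd UAS-bla HEK293H cells. A FRET-based beta-lactamase substrate was then applied for 2 h at room temperature and fluorescence intensity recorded.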

Assay [5] addresses Bile acid receptor (Homo sapiens) (UniProt Q96RI1). Briefly: qHTS assay to identify small molecule antagonists of the farnesoid-X-receptor (FXR) signaling pathway (AID 743217; active means well fitted inhibition curve with a large enough effect in the signal ratio in the repeat runs, not every such curve was filed as active; the % refers to the signal ratio; further: potency means the concentration at half of the fitted maximal effect). In a few lines: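 In this cell-based antagonist screen, inhibition of CDCA-driven (50 uM final) UAS-beta-lactamase expression in HEK 293T cells was measured by FRET fluorescence following 16 h compound exposure at 37 °C.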

Assay [6] in a line: qHTS assay to identify small molecule agonists of the farnesoid-X-receptor (FXR) signaling pathway - cell viability counter screen (AID 743218). Further: nearly all actives have a fitted effect of over 45% in size. Further: potency means the concentration at half of the fitted maximal effect. In outline: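 After 16 h at 37 C with test compounds, FXR-bla HEK 293T cells were given LiveBLAzer B/G substrate for 2 h at RT and then CellTiter-Glo; luminescence was taken after 30 min.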
A short description of assay [7]: qHTS assay to identify small molecule antagonists of the farnesoid-X-receptor (FXR) signaling pathway - cell viability counter screen (AID 743221; active means well fitted cell-killing curve with a large enough effect in the repeat runs, not every such curve was filed as active; further: nearly all actives have a fitted effect of over 50% in size). In outline:
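Cytotoxicity is taken from ATP luminescence (CellTiter-Glo, 30 min, room temperature) in FXR-bla HEK 293T cells previously incubated 16 h at 37 C with compound and chenodeoxycholic acid at 50 uM final.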

For assay [8], the target named is Vitamin D3 receptor (Homo sapiens) (UniProt P11473). The assay can be described thus: qHTS assay to identify small molecule agonists of the vitamin D receptor (VDR) signaling pathway (AID 743222; calls by dose curve). In outline: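 VDR-bla cells were seeded, left 4 h, treated with compounds in DMSO for 16 h, incubated 2 h at RT with B/G FRET substrate, and read for fluorescence.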
Sequence of Vitamin D3 receptor (Homo sapiens) (P11473 whole entry, looked up): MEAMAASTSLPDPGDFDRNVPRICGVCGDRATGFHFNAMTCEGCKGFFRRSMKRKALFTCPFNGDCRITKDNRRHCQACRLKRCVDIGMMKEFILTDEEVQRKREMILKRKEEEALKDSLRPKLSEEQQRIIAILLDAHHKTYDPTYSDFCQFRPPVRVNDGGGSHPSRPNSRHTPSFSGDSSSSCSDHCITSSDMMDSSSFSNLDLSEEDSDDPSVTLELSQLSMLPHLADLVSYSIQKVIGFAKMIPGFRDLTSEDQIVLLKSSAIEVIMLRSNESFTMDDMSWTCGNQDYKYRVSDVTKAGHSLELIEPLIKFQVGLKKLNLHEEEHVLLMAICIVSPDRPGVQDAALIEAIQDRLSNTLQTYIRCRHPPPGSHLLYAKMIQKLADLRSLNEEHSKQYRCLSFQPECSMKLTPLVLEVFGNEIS
The target is the same in assay [9]. Briefly: qHTS assay to identify small molecule antagonists of the vitamin D receptor (VDR) signaling pathway (AID 743223; active means well fitted inhibition curve with a large enough effect in the signal ratio in the repeat runs, not every such curve was filed as active; the % refers to the signal ratio). In outline: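 Quantitative HTS in VDR-bla reporter cells stimulated with 1alpha,25-dihydroxyvitamin D3, 3 nM final. Compound exposure 16 h, 37C, 5% CO2. Read-out: beta-lactamase FRET substrate fluorescence, 2 h RT.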
The target of assay [10] is Bile acid receptor (Homo sapiens) (UniProt Q96RI1). The assay can be described thus: qHTS assay to identify small molecule agonists of the farnesoid-X-receptor (FXR) signaling pathway (AID 743220; active means well fitted activation curve with a large enough effect in the signal ratio in the repeat runs, not every such curve was filed as active; the % refers to the signal ratio). In a few lines:
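Beta-lactamase reporter under UAS control in GeneBLAzer FXR HEK 293T cells (5000/well) measured with LiveBLAzer FRET substrate after 2 h at room temperature. Compound exposure lasted 16 h at 37C.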

Values joined by “and” are separate entries in the source; they are usually repeats but may differ in a detail not shown here. Equal values may be shown once. Records with an inconclusive call do not appear. Where a structure was tested more than once in an assay, its records may differ in their call. Active and inactive are the calls of the source. Unless noted, the call rests on the fitted dose curve; in most records, active means well fitted curve in the direction sought with a large enough effect in the repeat runs; inconclusive means weak or mixed curves; inactive means no such curve, though single readings can be large; an effect the other way counts as inactive or inconclusive.

Experimental findings from PubChem BioAssay (Tox21) are described below.

Sequence of Peroxisome proliferator-activated receptor delta (Homo sapiens) (Q03181 whole entry, looked up): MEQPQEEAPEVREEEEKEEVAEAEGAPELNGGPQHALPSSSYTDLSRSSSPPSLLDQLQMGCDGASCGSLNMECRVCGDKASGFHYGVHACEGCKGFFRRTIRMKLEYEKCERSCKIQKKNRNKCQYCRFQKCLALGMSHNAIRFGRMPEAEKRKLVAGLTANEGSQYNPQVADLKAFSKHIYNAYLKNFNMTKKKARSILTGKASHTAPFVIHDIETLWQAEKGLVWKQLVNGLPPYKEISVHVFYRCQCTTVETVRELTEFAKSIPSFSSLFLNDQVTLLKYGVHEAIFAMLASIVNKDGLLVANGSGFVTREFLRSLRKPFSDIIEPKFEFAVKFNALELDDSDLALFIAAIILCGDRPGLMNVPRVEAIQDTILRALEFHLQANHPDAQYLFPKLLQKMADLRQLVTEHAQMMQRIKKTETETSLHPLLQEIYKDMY
Sequence of Bile acid receptor (Homo sapiens) (Q96RI1 whole entry, looked up): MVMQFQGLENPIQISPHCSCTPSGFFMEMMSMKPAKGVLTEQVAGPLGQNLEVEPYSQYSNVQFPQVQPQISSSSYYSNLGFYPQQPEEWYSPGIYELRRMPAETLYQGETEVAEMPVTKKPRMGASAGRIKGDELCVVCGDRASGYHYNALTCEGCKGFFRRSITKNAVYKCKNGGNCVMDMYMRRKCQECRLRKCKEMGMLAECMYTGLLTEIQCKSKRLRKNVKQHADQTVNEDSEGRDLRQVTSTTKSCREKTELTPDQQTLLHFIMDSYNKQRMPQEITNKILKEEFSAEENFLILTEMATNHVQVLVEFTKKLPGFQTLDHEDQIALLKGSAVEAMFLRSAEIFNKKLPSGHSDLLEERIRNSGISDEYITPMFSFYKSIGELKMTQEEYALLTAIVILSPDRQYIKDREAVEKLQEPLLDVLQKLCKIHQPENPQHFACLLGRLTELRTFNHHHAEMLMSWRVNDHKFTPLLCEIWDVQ

As for `CC(=O)c1ccccn1`, the Potency result in [1], in assay [3], in assay [4], in assay [5], in assay [6] and in assay [7] was “inactive” throughout. In addition, the compound was classed as inactive in assay [2], in assay [8] and in assay [9].
Regarding `Cc1ccc(C)c(O)c1C`, the Potency entry in assay [1], in assay [3], in assay [4], in assay [6] and in assay [7] was “inactive” in each case. The call in [2], in assay [8] and in assay [9] was inactive.
Regarding `NNc1ccc(C(=O)O)cc1`, the Potency entry in assay [1], in [3], in [4], in assay [6] and in assay [7] was “inactive” in each case. Further, the compound was classed as inactive in [2], in assay [8] and in assay [9].
As to `CCCCOCCOCCOCCO`, the Potency result in [1], in assay [3], in assay [4], in [6] and in [7] was “inactive” throughout. The outcome in assay [2], in [8] and in assay [9] was inactive.
In the case of `Oc1ccc(O)cc1`, the Potency result in assay [1], in assay [3], in [4], in assay [6] and in assay [7] was “inactive” each time. The compound was classed as inactive in assay [2].
As for `O=C(/C=C/c1ccccc1)OCc1ccccc1`, the Potency result in assay [1], in assay [3], in assay [4], in assay [6] and in assay [7] was “inactive” each time. In addition, in [2], the call was inactive.
For `CC(C)OC=O`, the call in assay [2], in assay [8] and in [9] was inactive. Further, the Potency result in assay [3], in [4], in assay [5], in assay [6] and in assay [7] was “inactive” in each case.
For the compound `COc1cccc2c1C(=O)c1c(O)c3c(c(O)c1C2=O)C[C@@](O)(C(=O)CO)C[C@@H]3O[C@H]1C[C@H](N)[C@H](O)[C@H](C)O1`, the Potency result in [3], in [6] and in [7] was “inactive” throughout. In addition, in assay [4], the Potency was 1.55 µM (active) and 2.98 µM (active).
Regarding `COC(=O)C1=C(C)NC(C)=C(C(=O)OCCN(C)Cc2ccccc2)C1c1cccc([N+](=O)[O-])c1` (centres undefined), the compound was classed as inactive in assay [2]. Besides, the Potency in assay [3] is 48.7 µM (active) and 26.6 µM (active); in [6] it was 24.4 µM (active) and 29.8 µM (active).
In the case of `c1ccc2sc(SSN3CCOCC3)nc2c1`, the Potency result in assay [3], in assay [5], in assay [6] and in assay [7] was “inactive” throughout. Moreover, the compound was called inactive in assay [9].
For the compound `CC(C)OB(OC(C)C)OC(C)C`, the Potency entry in [3], in [5], in [6] and in [7] was “inactive” each time. Besides, the result in [10], in assay [8] and in assay [9] was inactive.
Take `COc1cc([C@@H]2c3cc4c(cc3[C@H](O)[C@H]3COC(=O)[C@H]23)OCO4)cc(OC)c1OC`: the Potency result in [4], in assay [6] and in [7] was “inactive” each time. For the same compound, in [8], the compound was classed as inactive.
Turning to `Nc1ncnc2nc[nH]c12`, the compound was called inactive in assay [2], in [8] and in assay [9]. For the same compound, the Potency entry in [3], in assay [4], in assay [5], in assay [6] and in assay [7] was “inactive” throughout.
Regarding `O=C(COc1ccc(Cl)cc1)N1CCN(Cc2ccc3c(c2)OCO3)CC1`, the call in assay [2], in [8] and in assay [9] was inactive. For the same compound, the Potency result in [3], in assay [4] and in assay [7] was “inactive” in each case.
Consider `OC[C@H]1O[C@@H]2O[C@H]3[C@H](O)[C@@H](O)[C@@H](O[C@H]4[C@H](O)[C@@H](O)[C@@H](O[C@H]5[C@H](O)[C@@H](O)[C@@H](O[C@H]6[C@H](O)[C@@H](O)[C@@H](O[C@H]7[C@H](O)[C@@H](O)[C@@H](O[C@H]8[C@H](O)[C@@H](O)[C@@H](O[C@H]1[C@H](O)[C@H]2O)O[C@@H]8CO)O[C@@H]7CO)O[C@@H]6CO)O[C@@H]5CO)O[C@@H]4CO)O[C@@H]3CO`, for which the Potency result in [3], in [6] and in assay [7] was “inactive” each time.
Take `O=C(/C=C/C=C/c1ccc2c(c1)OCO2)N1CCCCC1`: the result in [2], in assay [10], in [8] and in assay [9] was inactive. For the same compound, the Potency entry in assay [3], in assay [6] and in assay [7] was “inactive” each time. In addition, in assay [5], the Potency result is “inactive and 54.9 µM (active)”.
Consider `O=P(O)(O)O`, for which the Potency entry in [3], in assay [5], in assay [6] and in assay [7] was “inactive” in each case. Also, the call in [8] and in assay [9] was inactive.
Turning to `C#C[C@]1(O)CC[C@H]2[C@@H]3CCC4=Cc5oncc5C[C@]4(C)[C@H]3CC[C@@]21C`, the Potency result in [3] is “inactive”.
Regarding `CCCCC(CC)COC(=O)c1ccc(N(C)C)cc1` (centres undefined), the compound was called inactive in [2], in [10], in assay [8] and in assay [9]. For the same compound, the Potency result in assay [3], in assay [4], in [6] and in assay [7] was “inactive” each time.
As to `O=C(Nc1ccc(Cl)cc1)Nc1ccc(Cl)c(Cl)c1`, in assay [2], the call was inactive. The Potency in assay [3] is 19.4 µM (active); in assay [4], 19.4 µM (active); in assay [6], “inactive and 2.66 µM (active)”.
For the compound `c1ccc2c(c1)Oc1ccccc1S2`, the result in assay [2], in assay [8] and in assay [9] was inactive. The Potency result in [3], in [4], in assay [6] and in assay [7] was “inactive” in each case.
Take `CCC(C)c1ccccc1O` (centres undefined): the compound was classed as inactive in assay [2], in [8] and in [9]. In addition, the Potency entry in assay [3], in assay [4], in [6] and in [7] was “inactive” in each case.
